# Screening results from PubChem BioAssay.
# A selection: hits, their analogues and other compounds. The true share with any hit is near 5%.
# TbPYK inhibitor – blocks Trypanosoma brucei pyruvate kinase. actives 0.12% (n = 410,000). Q57TT1. TbPYK enzyme, Kinase-Glo Plus ATP luminescence, 45 min. Potency, µM (top dose mostly 76.8 µM), without a hit: at the top dose activity, negative = inhibition, usual class: inhibitors; further: potency means the concentration at half of the fitted maximal effect; nearly all actives have a fitted effect of over 50% in size
#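 Quantitative HTS: titrated library compounds versus trypanosomal pyruvate kinase in TEA buffer (pH 7.2) containing KCl, MgCl2, BSA and Tween-20. Reactions were initiated with ADP, 130 uM final. Kinase-Glo Plus luminescence was read after 45 min at RT.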
# Vaccinia mCherry – inhibitors of vaccinia virus infection (mCherry reporter signal) | Potency, µM (titrated, usually from 36.5 µM), inactives show at the top dose activity change, negative = inhibition, most hits filed as inhibitors | Vaccinia virus mCherry reporter infection, fluorescence | actives 0.63% (n = 310,000) | AID 720579; calls by dose curve; tested in A549 cells; further: potency means the concentration at half of the fitted maximal effect; nearly all actives have a fitted effect of over 35% in size
# HCMV inh – human cytomegalovirus inhibition | HFF cells, HCMV-luciferase reporter, 72 h; hits give low values | activity change, negative = inhibition, % at 57.5 µM | actives 4.5% (n = 410,000) | AID 1259415; in the data active means activity change below about -60%; inconclusive means no clear call, values can overlap the other calls; inactive means above about -39%
#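 After 16 h attachment at 37C, HFF cells received test compound and HCMV-luciferase (1 PFU/cell); reporter luminescence read 72 h later, data normalized against buffer-only and known inhibitor Salinomycin.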
# LmPK inh – blocks Leishmania mexicana pyruvate kinase activity; Q27686; purified LmPK, Kinase-Glo ATP luminescence, 1 h; Potency, µM (doses to about 57.5 µM), without a hit: at the top dose activity change, negative = inhibition, hits mostly inhibitors; actives 0.37% (n = 290,000); AID 1721; further: potency means the concentration at half of the fitted maximal effect
# Target sequence (Q27686 whole entry, looked up): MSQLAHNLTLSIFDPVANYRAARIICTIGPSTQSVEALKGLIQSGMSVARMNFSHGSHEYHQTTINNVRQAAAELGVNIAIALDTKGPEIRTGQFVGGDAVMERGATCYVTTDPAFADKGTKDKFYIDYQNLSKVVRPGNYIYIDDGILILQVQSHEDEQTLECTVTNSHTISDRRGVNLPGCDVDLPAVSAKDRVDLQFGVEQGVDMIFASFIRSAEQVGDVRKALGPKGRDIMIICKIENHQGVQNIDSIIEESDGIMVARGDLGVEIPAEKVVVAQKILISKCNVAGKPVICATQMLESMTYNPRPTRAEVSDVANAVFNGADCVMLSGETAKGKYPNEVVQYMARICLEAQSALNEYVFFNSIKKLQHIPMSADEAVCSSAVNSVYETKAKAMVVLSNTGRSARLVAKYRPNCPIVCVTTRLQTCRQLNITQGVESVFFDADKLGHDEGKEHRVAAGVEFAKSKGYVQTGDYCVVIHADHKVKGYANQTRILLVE
#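 In 50 mM imidazole pH 7.2 with 7 mM MgCl2, LmPK (0.1 nM) turned over PEP (0.5 mM) and ADP (0.1 mM) for 1 h at room temperature. Luciferase read-out of ATP.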
# VACV Venus inh – vaccinia inhibition (Venus reporter) | Vaccinia virus Venus reporter expression, fluorescence | Potency, µM (series often up to 36.5 µM), for the others: at the highest dose activity change, negative = inhibition, hits mostly inhibitors | actives 0.46% (n = 330,000) | AID 720580; calls by dose curve; tested in A549 cells; further: potency means the concentration at half of the fitted maximal effect; nearly all actives have a fitted effect of over 30% in size
# The depositor's hits bear a star; i = inactive; ? = inconclusive; . = no result given; [ ] = dose if it differs, or a comment. Unless noted, the call rests on the fitted dose curve; in most records, active means well fitted curve in the direction sought with a large enough effect; inconclusive means small, poorly fitted or top-dose-only effect, or another doubt; inactive means no such curve, though single readings can be large; an effect the other way counts as inactive or inconclusive. On the % scale 0 is the no-effect control and ±100 the full control effect.
SMILES,TbPYK inhibitor,Vaccinia mCherry,HCMV inh,LmPK inh,VACV Venus inh
Cc1cc(=O)n2c3ccccc3n(CC(O)CN3CCN(Cc4ccccc4)CC3)c2c1C#N (stereo not given),-14.4%,.,-67.9*,-2.3%,.
Cc1sc2ncnc(NCCCO)c2c1C,-3.9%,-8.7%,-18.0,-0.3%,-12.4%
COc1cccc(-c2ccc3ncnc(NCc4cccc(C)c4)c3c2)c1,6.7%,.,-85.6*,.,.
CCCc1c(-c2ccc(F)cc2F)ncn1Cc1cccc(-c2ccccc2)c1,.,?,-86.7*,.,?
COC(=O)Nc1nc2ccc(C(=O)c3cccs3)cc2[nH]1,-3.7%,?,-75.3*,.,?
O=C(c1ccccc1[N+](=O)[O-])N1CCN(c2ccc(N3CCOCC3)nn2)CC1,2.9%,i,-5.2,.,-16.1%
O=C(CC[C@H]1O[C@@H](n2cnc3c(NC(=O)c4ccccc4)ncnc32)[C@H](O)[C@@H]1O)NCc1cccc2ccccc12,-6.2%,12.5%,-63.8*,.,8.6%
CC(=O)N1c2ccc(S(=O)(=O)NCC3CCC(C(=O)Nc4cccc(C)c4)CC3)cc2CC1C (stereo not given),16.4%,-18.5%,37.6,.,-19.8%
O=C(O)C1CCN(S(=O)(=O)c2ccc(Cl)s2)CC1,3.8%,-11.1%,21.5,.,-13.4%
CN(c1ccccc1)S(=O)(=O)c1cccc(NC(=O)CSc2nncs2)c1,-0.4%,-11.7%,-30.2,0.6%,-19.5%
CS(=O)(=O)N(CCc1ccccc1)CC(=O)Nc1ccc2c(c1)OCO2,-2.6%,.,14.2,4.2%,.
O=C(Nc1ccccc1)OCCOc1ccccc1Br,-0.3%,.,31.0,0.3%,.
O=C(NCc1cccc(Cl)c1)c1ccc(NC(=O)N2CCSc3ccccc32)cc1,-4.8%,-0.7%,-5.1,.,-6.1%
COc1cccc(C(C)(O)c2nc(-c3ccc(N(C)C)cc3)cs2)c1 (stereo not given),-0.3%,11.9%,-73.7*,.,-14.4%
Cc1ccc(-c2nnc(SCC(=O)N(C)C)nc2-c2ccc(C)cc2)cc1,-12.5%,-15.4%,-60.1*,2.8%,5.2%
COc1ccc(CNC(=O)CN(c2cccc(OC)c2)S(C)(=O)=O)cc1,-21.1%,-5.5%,-26.5,-0.5%,-3.5%
Cc1ccsc1CN(C(=O)COc1ccccc1Cl)C1CCS(=O)(=O)C1 (stereo not given),2.7%,-7.1%,85.9,.,-9.8%
Cc1ccc(C)c(NC(=O)/C(C#N)=C/c2cn(CC(=O)NCc3ccco3)c3ccccc23)c1,-6.6%,i,-99.5*,1.8%,-11.9%
NS(=O)(=O)c1ccc(CCNCc2cc(Br)ccc2OCc2ccccc2)cc1,-0.2%,-20.1%,-66.2*,1.3%,?
O=C(CN1C(=O)C(=O)N(C2CCCC2)C1=O)Nc1ccc(F)cc1F,0.5%,-14.2%,16.5,.,-13.0%
CCCC(=O)Nc1sc2c(c1C(=O)OC)C(C(=O)OC)CC2 (stereo not given),-1.9%,?,26.8,2.7%,-26.1%
COc1ccc(Sc2cnn(-c3ccccc3)c(=O)c2Cl)cc1,-2.3%,12.6µM*,?,2.4%,?
Cc1ccc(C)c(-n2sc3ccc(F)cc3c2=O)c1,?,?,-86.8*,.,?
Cc1ccc(N(CC(=O)NCc2ccco2)S(=O)(=O)c2ccccc2)cc1,-5.3%,.,-7.0,-0.2%,.
CCOc1ccccc1NC(=O)Nc1ccc2nc(N3CCN(C)CC3)cc(C)c2c1,-2.4%,?,-105.6*,.,?
SMILES,TbPYK inhibitor,Vaccinia mCherry,HCMV inh,LmPK inh,VACV Venus inh
CCCCCCCCCCCCCCCC(=O)OCC1OC(n2ccc(N)nc2=O)C(O)C1O (stereo not given),4.4%,?,-35.6,.,?
O=C(CSc1nc(C2CC2)nc2ccccc12)Nc1ccccc1,0.4%,-6.6%,-35.7,-0.2%,-21.5%
Cc1cccc(CCNC(=O)C2CCN(c3nc4ccccc4nc3C(F)(F)F)CC2)c1,-3.0%,1.9%,-1.3,.,6.4%
CCC(C(=O)NCCCc1ccccc1)n1nc(C)c2c(C)n(-c3ccccc3)nc2c1=O (stereo not given),0.6%,-28.7%,-67.0*,-10.1%,-13.8%
CCOc1cc(C)c(S(=O)(=O)Nc2ccc(F)cc2)cc1C,5.4%,.,-62.1*,5.1%,.
CCOC(=O)C(Cc1ccc(OC)c([N+](=O)[O-])c1)NC(=O)CCC(=O)Nc1ccc(OC)cc1 (stereo not given),2.4%,i,-104.7*,-4.7%,-8.8%
CC1C(=NO)C(C)C(c2ccccc2)NC1c1ccccc1 (stereo not given),-5.1%,-15.7%,-36.5,2.9%,-11.2%
NC(=S)Cc1nc2n(n1)Cc1ccccc1-2,-4.5%,.,29.0,-1.5%,.
CC(C)(C)c1ccc(C(=O)CC(=O)c2cc(Cl)ccc2O)cc1,-9.3%,.,-83.4*,0.9%,.
CCc1cccc(N=c2c([N+](=O)[O-])nn(-c3ccc(Cl)cc3)n2O)c1,2.3%,-16.6%,73.0,0.3%,-22.6%
O=C1Nc2cc(C(=O)N3CCOCC3)ccc2S/C1=C\c1ccccc1,1.6%,.,?,0.2%,.
O=C(/C=C/NNC(=O)c1ccccc1)c1ccc([N+](=O)[O-])cc1,-6.3%,?,-98.1*,-25.3%,-19.5%
Cc1ccc(-c2nc(CS(=O)CC(=O)N3CCN(c4ccc(Cl)cc4)CC3)c(C)o2)cc1 (stereo not given),0.4%,-14.8%,-70.7*,.,?
Cc1cc(=O)[nH]c(N/N=C/c2ccccn2)n1,6.7%,?,-99.9*,-15.1%,?
O=C(NCc1ccccc1Cl)c1cccc2c1C(=O)c1ccc(-c3ccc(OC(F)(F)F)cc3)cc1S2(=O)=O,3.5%,?,.,.,10µM*
CC(C)C1N(S(=O)(=O)c2ccccc2)CCN1S(=O)(=O)c1ccccc1,-1.6%,.,-106.5*,4.5%,.
COc1cccc(-c2ncc3ccccn23)c1,7.5%,.,77.6,?,-5.3%
CC(c1ccccc1C(O)(c1ccccc1)c1ccccc1)N(C)C (stereo not given),-2.4%,i,-68.8*,0.4%,-9.1%
COc1cc(OC)c(NC2=CC(=O)C(=O)c3ccccc32)cc1Cl,-1.6%,0.891µM*,-81.9*,-0.8%,3.16µM*
COc1ccccc1CNC(=O)c1ccc2nc3[nH]c4ccccc4c3nc2c1,-8.6%,8.91µM*,-86.4*,-3.9%,10µM*
CC(C)Cc1nn2c(=O)cc(COC(=O)c3cccc(NS(C)(=O)=O)c3)nc2s1,-9.2%,-1.1%,-36.7,.,-8.6%
CCC(=O)NC(c1cc(Cl)c2cccnc2c1O)C(C)C (stereo not given),-6.1%,.,-95.6*,.,.
Cc1cc(NC2=CC(=O)C(=O)c3ccccc32)no1,-10.5%,?,-101.6*,.,?
NC(=O)c1ccccc1NC(=O)CC1(CC(=O)O)CCCC1,-12.4%,21.8%,-17.4,-0.6%,4.3%
CCc1nc2ccccc2c(C(=O)OCC(=O)N(CCOC)c2c(N)n(Cc3ccccc3)c(=O)[nH]c2=O)c1C,1.1%,-21.3%,?,.,-19.0%
N#CC[n+]1cc(-c2ccc(Cl)cc2)n2c1CCC2,-4.1%,.,20.2,-0.4%,.
O=C(N/N=C/c1c(O)ccc2ccccc12)c1cccnc1,-5.2%,?,-97.8*,1.1%,-29.3%
CCOc1ccc(N2CC(C(=O)NCc3nnnn3-c3ccc(C)c(C)c3)CC2=O)cc1 (stereo not given),-4.2%,-12.6%,-26.3,9.8%,-12.8%
